High-throughput results (PubChem)
The list is not random: actives were taken first. Their share in the collection is about 18%.
VDR inh = blocks the human vitamin D receptor | P11473 | VDR-SRC2-3 peptide fluorescence polarization, 2 h | Potency, µM, for the others: max response, negative = inhibition, usual class: inhibitors | 400,000 tested, 0.93% active | AID 504847
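Fluorescence polarization assay measuring small-molecule disruption of VDR binding to the coregulator peptide SRC2-3. Compounds were pin-transferred (23 nl) into the reagent mix and incubated 2 h at room temperature before reading.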
DT40 TDP1 no CPT = qHTS for Inhibitors of human tyrosyl-DNA phosphodiesterase 1 (TDP1): qHTS in cells in absence of CPT; 420,000 tested, 15% active; AID 686978, 2013; Potency, µM (series often up to 46.2 µM), without a hit: top-dose activity change, negative = growth inhibition, usual class: inhibitors; DT40 Tdp1-/- hTDP1 cells, no CPT, ATP luminescence, 48 h; further: nearly all actives have a fitted effect of over 55% in size
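Seeded 400 DT40-hTDP1 cells/well (vehicle DMSO, no 20 nM CPT); pinned compounds; ≥48 hr at 37 °C; CellTiter-Glo luminescence as viability measure.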
TDP1 block = blocks human tyrosyl-DNA phosphodiesterase 1. Q9NUW8. recombinant TDP1, AlphaScreen DNA substrate cleavage. Potency, µM (titrated, usually from 130 µM), for the others: top-dose activity change, negative = inhibition, most hits filed as inhibitors. 350,000 tested, 0.28% active; further: nearly all actives have a fitted effect of over 40% in size
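Recombinant E. coli-expressed Tdp1 (1 nM) preincubated with compound 15 min at RT, then 5'-biotin/3'-phosphotyrosine-FITC DNA substrate (15 nM) added for 5 min. AlphaScreen beads (10 ug/ml) added, 10 min RT; tyrosine-FITC cleavage read as signal loss.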
GCN5L2 inh = GCN5L2 (KAT2A) acetyltransferase inhibition; Q92830; GCN5L2 HAT assay, ThioGlo1 CoA-SH fluorescence; Potency, µM (titrated, usually from 58.9 µM), without a hit: at the top dose activity change, negative = inhibition, usual class: inhibitors; 390,000 tested, 0.21% active; AID 504327
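qHTS, 1536-well. 20nM enzyme, pH 7.5 HEPES/EDTA/Tween-20 buffer; 15 min compound preinc., RT. Start: 75uM H3(1-25), 70uM AcCoA, 50uM ThioGlo1. Read Ex340/Em540 at t=0 (autofluorescence flag) and t=20 min.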
PLK1 PBD block = PLK1 (human) polo-box domain binding inhibition; P53350; Plk1 PBD binding of FITC phosphopeptide, fluorescence polarization; Potency, µM, inactives show max response, negative = inhibition, most hits filed as inhibitors; 360,000 tested, 2.8% active; AID 720504; further: series mostly up to about 57 µM; nearly all actives have a fitted effect of over 65% in size
Target sequence (P53350 whole entry, looked up, the tested form may be a part): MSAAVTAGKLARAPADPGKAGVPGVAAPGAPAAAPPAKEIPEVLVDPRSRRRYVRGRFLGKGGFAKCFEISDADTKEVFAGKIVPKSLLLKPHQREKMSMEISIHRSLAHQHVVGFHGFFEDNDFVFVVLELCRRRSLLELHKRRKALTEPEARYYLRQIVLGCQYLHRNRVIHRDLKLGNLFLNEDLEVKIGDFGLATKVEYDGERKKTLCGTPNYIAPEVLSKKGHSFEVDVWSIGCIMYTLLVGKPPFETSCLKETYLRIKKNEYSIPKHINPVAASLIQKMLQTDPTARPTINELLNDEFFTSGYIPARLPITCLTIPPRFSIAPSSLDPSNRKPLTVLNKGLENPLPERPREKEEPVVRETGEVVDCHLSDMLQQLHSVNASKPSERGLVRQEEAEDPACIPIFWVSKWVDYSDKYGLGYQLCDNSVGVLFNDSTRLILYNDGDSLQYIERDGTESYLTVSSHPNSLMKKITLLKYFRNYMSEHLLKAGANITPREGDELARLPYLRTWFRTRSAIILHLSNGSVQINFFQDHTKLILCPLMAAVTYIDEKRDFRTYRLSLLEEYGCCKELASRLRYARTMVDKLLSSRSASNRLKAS
TDP1 cell CPT = DT40-hTDP1 cell growth loss with CPT | chicken DT40 Tdp1-/-;hTDP1 cells + 20 nM CPT, ATP luminescence, 48 h | Potency, µM (highest dose often 46.2 µM), for the others: at the highest dose activity change, negative = growth inhibition, most hits filed as inhibitors | 420,000 tested, 12% active | AID 686979; further: nearly all actives have a fitted effect of over 55% in size
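Cell growth measured by CellTiter-Glo luminescence after a minimum 48 h, 37 C compound exposure with 20 nM CPT in Tdp1-knockout DT40 cells stably expressing hTDP1, seeded 400/well; qHTS titration format.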
An asterisk follows results filed as active; ? = inconclusive; nt = no result given; [ ] = dose if it differs, or a comment. The call rests on the fitted dose curve; in most records, active means well fitted curve in the direction sought with a large enough effect; inconclusive means small, poorly fitted or top-dose-only effect, or another doubt; inactive means no such curve, though single readings can be large; an effect the other way counts as inactive or inconclusive. On the % scale 0 is the no-effect control and ±100 the full control effect; potency means the concentration at half of the fitted maximal effect.

SMILES	VDR inh	DT40 TDP1 no CPT	TDP1 block	GCN5L2 inh	PLK1 PBD block	TDP1 cell CPT
Cn1c2c(c(=O)n(C)c1=O)C(C(F)(F)F)(C(F)(F)F)N=C(CCC1CCCCC1)N2	-8.7%	3.66µM*	5.3%	-12.3%	-8.6%	2.59µM*
COC(=O)c1ccc(C(NC(=O)OCc2ccccc2)/C(C)=C/[C@@H](C)C(=O)NCc2cccnc2)cc1 (some centres undefined)	nt	nt	10.5%	nt	nt	nt
CC1(c2nc3ccccc3[nH]2)CCC(=O)N1C1CC1 (centres undefined)	nt	15.6%	nt	nt	7.4%	7.4%
CCOc1ccccc1CNC(=O)CCn1c(=O)c2cccn2c2ccc(F)cc21	10.8%	16.4µM*	1.3%	-6.6%	nt	?
Cc1cc(N2CCCCC2)nc2ccc(NC(=O)/C=C/c3ccccc3Cl)cc12	-9.3%	10.3µM*	8.8%	-14.1%	nt	13µM*
O=C(c1cccnc1)C1CCCN(Cc2ccc3c(c2)CN(C(=O)c2ccc4[nH]ccc4c2)CCO3)C1 (centres undefined)	nt	?	nt	nt	nt	-6.0%[9.04 µM]
COc1ccc(OC)c(CN2CCC3(CCC(CNC(=O)c4ccco4)O3)CC2)c1 (centres undefined)	nt	-21.0%	nt	nt	nt	22.4%[9.04 µM]
CC1CCN(S(=O)(=O)c2ccc(C(=O)Nc3nc4ccc(F)cc4s3)cc2)CC1	11.9%	-29.5%	2.7%	-9.2%	nt	?
N#Cc1ccccc1S(=O)(=O)N1CCN(C(=O)CN(Cc2ccco2)Cc2cccs2)CC1	nt	16.4µM*	nt	nt	-11.5%	?
COc1ccc([C@H]2CC(=O)C=C(/C=C/c3ccccc3)C2)cc1OC	-4.8%	?	4.8%	-20.3%	-4.4%	18.4µM*
COc1ccc(NC(=O)CN(C)C(=O)/C=C/c2ccc(OCc3ccccc3)cc2)cc1	-16.4%	?	nt	-0.8%	29.9µM*	-27.5%
O=C(Nc1ccc2nc(N3CCOCC3)sc2c1)c1cc2ccccc2o1	nt	?	nt	nt	2.9%	23.1µM*
C=CCOC(=O)N[C@@H](Cc1ccccc1)/C(C(=O)OC)=C(\C)NCc1ccccc1	-10.5%	nt	-5.6%	nt	nt	nt
O=C(O)CSC1CC(=O)N(c2ccc(Cl)cc2)C1=O (centres undefined)	-5.5%	2.4%	2.0%	-2.7%	-5.7%	23.1%
O=c1c(-c2ccccc2)nc2cnc(N3CCNCC3)nc2n1-c1ccccc1	?	?	nt	-21.3%	nt	?
CC(=O)OC1C=C[C@]2(C)C(CC(OC(C)=O)[C@@]3(C)C4=CC(=O)OC(c5ccoc5)[C@]4(C)CCC23)C1(C)C (some centres undefined)	56.2µM*	20.6µM*	9.6%[56.1 µM]	-7.1%	nt	?
COc1ccc(-n2c(=O)c(-c3ccccc3)nc3cnc(N4CCNCC4)nc32)cc1	-17.2%	4.7%	nt	-3.9%	nt	-8.7%
NCCNC[C@@H]1COC2(CCCCCCCCCCC2)O1	-18.9%	23.1µM*	1.2%	-11.1%	-4.1%	?
O=C(N/N=C/c1ccc(-c2cccc(C(F)(F)F)c2)o1)c1ccccc1O	-8.7%	8.2µM*	4.1%	69.0%	-11.8%	10.3µM*
CC(C)C[C@H]1CN(CCCC[C@H]2CNC(=O)C(=O)N2CCc2ccccc2)C(=O)C(=O)N1Cc1ccccc1	nt	?	nt	nt	-9.2%	-21.8%
CN(C)c1ccc(/C=C/c2ccnc3ccccc23)cc1[N+](=O)[O-]	nt	-11.1%	nt	nt	nt	-2.5%
COc1ccc(-c2cn(-c3ccccc3)c3[n+]2CCS3)cc1	-6.1%	2.31µM*	5.5%	-6.3%	-3.3%	2.31µM*
CCOC(=O)c1c(NC(=S)NC(=O)c2ccc(Cn3cc(Cl)cn3)o2)sc2c1CCC(C)C2 (centres undefined)	24.3%	8.2µM*	9.5%	-6.9%	-11.0%	13µM*
C[C@@H]1CN([C@@H](C)CO)C(=O)c2cc(Br)cnc2O[C@H]1CN(C)S(=O)(=O)c1ccccc1	nt	-5.2%	nt	nt	4.8%	-15.0%
C[C@@H]1CCCCCCCCC(=O)OCCN[C@H](C)CCCCCCCCC(=O)OCCN[C@H](C)CCCCCCCCC(=O)OCCN1	-10.7%	20.6µM*	4.1%	-4.2%	-11.9%	13µM*
SMILES	VDR inh	DT40 TDP1 no CPT	TDP1 block	GCN5L2 inh	PLK1 PBD block	TDP1 cell CPT
Cc1c(NC(=S)N/N=C/c2ccc(N(C)C)cc2)c(=O)n(-c2ccccc2)n1C	-8.2%	?	2.7%	-8.1%	-9.2%	16.4µM*
CC(C(=O)Nc1ccc(S(=O)(=O)N2CCOCC2)cc1)N1C(=O)C2CC=CCC2C1=O (centres undefined)	3.1%	-9.9%	-1.2%	-3.5%	-1.9%	-7.3%
O=C(Nc1nc2ccc(S(=O)(=O)N3CCCC3)cc2s1)c1cccc(F)c1	5.4%	11.6µM*	10.8%	-6.9%	nt	?
C=CCN1C(=O)/C(=C2/Sc3ccccc3N2CC)SC1=S	-7.0%	-21.4%	nt	1.0%	-12.0%	-23.4%
CCOC(=O)N1CCC(N2Cc3cccc(C(=O)NCc4ccc(OC)cc4)c3C2=O)CC1	nt	nt	2.6%	-19.1%	nt	nt
COc1ccc(S(=O)(=O)NCC2CCCO2)cc1NC(=O)c1ccc(Cl)cc1 (centres undefined)	-7.9%	-28.7%	-1.1%	-9.8%	-8.0%	-17.7%
CNS(=O)(=O)c1ccc2nc(NC(=O)c3ccc(N4C(=O)CCC4=O)cc3)sc2c1	?	20.6µM*	10.4%	?	7.52µM*	?
CCCCN(C)C(=O)c1[nH]c(C(F)(F)F)nc1-c1ccccc1	nt	?	nt	nt	-2.6%	?
CC(C)NC(=O)N(C)C[C@H]1Oc2ccc(NC(=O)Cc3ccccc3)cc2C(=O)N([C@H](C)CO)C[C@@H]1C	-12.6%	-15.1%	1.6%	-0.1%	-9.1%	-9.1%
COc1ccccc1-c1cc(C(=O)NCCCN2CCOCC2)no1	3.1%	-16.5%	-6.1%	-1.8%	-9.4%	-15.0%
CCOc1ccc(NC(=O)CCS(=O)(=O)c2ccc(Br)s2)cc1	10.0%	14.6µM*	-6.4%	-1.9%	nt	18.4µM*
COc1ccccc1-n1cnc2c(c1=O)c1nc3ccccc3nc1n2-c1ccc(C)c(C)c1	1.5%	18.4µM*	-7.7%	3.7%	-11.6%	-77.4%
CCOC(=O)CC(=O)CSc1nc2c(c(-c3cccs3)c1C#N)CCC2	-19.9%	-4.1%	-8.1%	-4.7%	-10.5%	3.4%
c1ccc(-c2nc(SCC3CCCCO3)n[nH]2)cc1 (centres undefined)	nt	?	nt	nt	nt	8.0%
Cc1ncc(CO)c(/C=N/NC(=O)c2cc3c(s2)CCCC3)c1O	8.9%	7.31µM*	8.2%	-20.9%	-4.5%	5.8µM*
Cc1cc(C(=O)COc2ccccc2Cl)c(C)n1-c1ccc2c(c1)OCO2	-9.4%	6.51µM*	5.9%	-7.7%	2.8%	?
COc1ccc2c(c1)c1c(c(=O)n(Cc3ccccc3)c(=O)n1CC(=O)Nc1ccc(C)cc1C)n2C	1.7%	14.9%	5.6%	0.3%	nt	2.7%
CCOCCCNC(=O)C(c1ccc(Cl)cc1)N(Cc1ccc2c(c1)OCO2)C(=O)c1ccccc1O (centres undefined)	-0.9%	?	2.9%	-0.3%	nt	?
